Source: PubChem BioAssay (NCI)
The panel holds about 83,000 compounds, 20% with a hit somewhere; the sample as a whole holds those more often.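 Cell lines were cultured in 96-well plates, exposed to a single compound concentration, and assessed for percent growth 48 hours later.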 Unmarked numbers belong to inactive results. Active and inactive are the calls of the source.

system: OVCAR-3 ovarian; assay: NCI-60 one-dose screen, 48 h (100 = growth as untreated, 0 = no growth, -100 = all killed); settings: 10 µM
Procedure: Growth inhibition of the OVCAR-3 human tumor cell line is measured as a screen for anti-cancer activity. Cells are grown in 96 well plates and exposed to the test compound for 48 hours. Compounds are tested at a single concentration, which is 10^-5 M for most compounds. The reported endpoint is percent growth (GI% or GIPRCNT), where numbers from 0 - 100% represent growth inhibition, and numbers from -100% - 0 represent cell death. For example, a value of 40 represents 60% growth inhibition. A value of 0 means no net growth occurred over the course of the experiment. A value of -40 indicates 40% of cells at the beginning of the experiment died by the end of the experiment. A value of -100 means all cells are dead at the end of the experiment.
NCI-60 Human Tumor Cell Lines Screen was performed using the standard one-dose NCI protocol, which is described in more detail at https://dtp.cancer.gov/discovery_development/nci-60/default.htm.
Compounds with GIPRCNT values below 10 were considered active. Activity score was based on GIPRCNT using the following formula: […]
Score is 0 for GIPRCNT values of 100 or above, 50 for GIPRCNT values of 0, and 100 for GIPRCNT values of -100.

For `CC(C)(C)c1ccc(S(=O)(=O)N[C@H]2CC[C@H]3[C@@H]4CCc5cc(OS(=O)(=O)O)ccc5[C@H]4CC[C@]23C)cc1`, which growth is on record?
The growth was 34.1%.

Which growth does the source give for `CCNc1nc(C(F)(F)F)nc2c1sc(=S)n2-c1ccccc1` here?
Its growth is 107%.

`CC(=O)N[C@H](C(=O)N[C@@H](CCCNC(=N)N)C(=O)N[C@@H](CCCCN)C(=O)N[C@@H](CCCNC(=N)N)C(=O)N[C@]1(C)CCC/C=C\CCC[C@@](C)(C(=O)N[C@@H](CC(C)C)C(=O)N[C@@H](CC(C)C)C(=O)N[C@@H](CCC(N)=O)C(=O)N[C@@H](CCC(=O)O)C(=O)N[C@@H](CCCNC(=N)N)C(=O)N[C@@H](CCC(=O)O)C(=O)N[C@@H](CC(C)C)C(=O)N[C@H](C(=O)N[C@@H](CCC(=O)O)C(N)=O)C(C)C)NC(=O)[C@H](CCCNC(=N)N)NC(=O)[C@H](CC(C)C)NC1=O)C(C)C` was tested. Which growth did it give?
Its growth is 109%.

With `CCCCN(CCCC)C(=O)[C@H](CC)[C@@H]1CC[C@@H](C)[C@@H]([C@H](C)[C@@H](O)[C@@H](C)C(=O)[C@H](CC)C2O[C@]3(C=CC(=O)[C@]4(CC[C@@](C)([C@H]5CC[C@](O)(CC)[C@H](C)O5)O4)O3)[C@H](C)C[C@@H]2C)O1` (stereo not given in full) as the compound, how does the growth read?
The growth was 31.5%.

Which growth does the source give for `NC(=O)c1cccc(-n2ccc3cc(NC(=O)Nc4ccc(Cl)c(C(F)(F)F)c4)ccc32)n1` here?
The growth was 94.7%.

`C(=N\Nc1ncnc2sc3c(c12)CCNC3)/c1cccc2ccccc12` was tested. Which growth did it give?
Its growth is 113%.

`O=C(Nc1cccc2c1CCCC2)c1cc2ccccc2cc1O` was tested. Which growth did it give?
The growth was 28.2%.

With `O=C(CN1CCN(C(=O)c2ccccc2)CC1)Nc1ccccc1SCc1ccccc1` as the compound, how does the growth read?
Its growth is 91.5%.

How did the growth turn out when `COc1cc(/C=C/c2cc(/C=C/c3ccc(O)c(OC)c3)n(C(=O)Nc3ccccc3Cl)n2)ccc1O` was run?
The growth was -26.8% (active).

With `CNC(=O)c1cc(Oc2ccc3c(c2)sc2nc(-c4ccc(N)cc4)cn23)ccn1` as the compound, how does the growth read?
Its growth is 1.42% (active).

How did the growth turn out when `CN(C)CCCOc1ccc(NC2=C(Cl)C(=O)C(Nc3ccc(OCCCN(C)C)cc3)=C(Cl)C2=O)cc1` was run?
Its growth is -98.3% (active).

Which growth does the source give for `O=C(CCCSc1nc(-c2ccc(Cl)cc2)cc(-c2ccc(Cl)cc2)n1)NO` here?
The growth was 5.4% (active).

Which growth does the source give for `c1cncc(-c2csc(-c3c[nH]c4ccccc34)n2)c1` here?
The growth was 85.6%.

With `COc1cc2c3c(n([C@H]4CCOC4)c(=O)c2cc1OC)-c1cc2c(cc1C3=O)OCO2` as the compound, how does the growth read?
Its growth is 46.9%.

With `Cc1c(Cl)cccc1NC(=O)CCCl` as the compound, how does the growth read?
Its growth is 102%.

With `COc1cc2cc(Oc3ccc(NC(=O)Nc4ccc(C(F)(F)F)cc4)cc3)c(C)nc2cc1OC` as the compound, how does the growth read?
Its growth is 67%.

With `COc1ccc(/C=C2\CCCC3=C2NC(N)=NC3c2ccc(OC)c(OC)c2)cc1OC` (stereo not given) as the compound, how does the growth read?
The growth was 10.8%.

Which growth does the source give for `COc1cc(C(=O)/C(C)=C/c2c[nH]c3ccccc23)cc(OC)c1OC` here?
Its growth is -8.19% (active).

With `CC(C)N(CCOc1cccc(-c2nc3sccn3c2-c2ccnc(S(C)(=O)=O)n2)c1)C(C)C` as the compound, how does the growth read?
Its growth is 90.6%.

How did the growth turn out when `C#CCOc1c(OC)cc(C(=O)/C(C)=C/c2cccc(N=[N+]=[N-])c2)cc1OC` was run?
Its growth is -0.611% (active).

`COC1=CC(=O)OC(c2ccc(OC)cc2)C1` (stereo not given) was tested. Which growth did it give?
Its growth is 103%.

How did the growth turn out when `Cn1c2ccccc2c2c3[nH][nH]c(=O)c3c3c4ccccc4[nH]c3c21` was run?
The growth was 2.46% (active).

For `N#Cc1c(-c2ccc(Cl)cc2)cc(-c2cc(O)ccc2O)nc1N`, which growth is on record?
Its growth is -17.2% (active).

For `CC(C1=C(CN(C(=O)Cc2cn(-c3ccccc3)nc2-c2ccc(Cl)cc2)C(C)C)Cc2ccccc21)c1ccccn1` (stereo not given), which growth is on record?
The growth was 62.4%.

`O=C(CCc1nnc2sc(-c3cc(O)c(O)c(O)c3)nn12)c1nc2ccccc2[nH]1` was tested. Which growth did it give?
The growth was 119%.

Which growth does the source give for `COc1nc2c(c(=O)n1C)CN(c1ccccc1)C(=O)C(C)N2` (stereo not given) here?
The growth was 112%.

`COc1ccc(C2CC(c3cccs3)=NN2c2ccc(S(N)(=O)=O)cc2)cc1` (stereo not given) was tested. Which growth did it give?
The growth was 92.5%.

How did the growth turn out when `O=C1/C(=C/c2cccc(F)c2)Cc2ccccc21` was run?
The growth was 113%.

`COc1ccc(-c2cc(-c3ccccc3)nc(SCCCCCCC(=O)NO)n2)cc1` was tested. Which growth did it give?
Its growth is 67.8%.

With `Nc1nc(Cn2c(-c3nonc3N)nc3ccccc32)nc(N2CCCCC2)n1` as the compound, how does the growth read?
The growth was 95.6%.

How did the growth turn out when `OCCn1cccn1` was run?
The growth was 104%.

How did the growth turn out when `CCn1c(CSc2nc3ccccc3c(=O)n2CCc2ccccc2)n[nH]c1=S` was run?
Its growth is 102%.

Which growth does the source give for `COc1cc(/C=C2\CCCC3C2=Nc2ccccc2NC3c2cc(OC)c(OC)c(OC)c2)cc(OC)c1OC` (stereo not given) here?
Its growth is -7.11% (active).

With `O=C1NC(=O)c2c(CCCSc3nc4ccccc4c(=O)n3CCc3ccccc3)cccc21` as the compound, how does the growth read?
The growth was 115%.

With `CN(C)CCOc1ccc(-c2nc3sccn3c2-c2ccnc(S(C)(=O)=O)n2)cc1` as the compound, how does the growth read?
The growth was 115%.

Which growth does the source give for `CCCc1cn(CC(=O)Nc2nc3ccccc3s2)nn1` here?
The growth was 107%.

With `CSc1ccc(-c2cc(-c3ccc(NC(=O)CCCN4CCCC4)cc3)nc(-c3ccc(NC(=O)CCCN4CCCC4)cc3)c2)cc1` as the compound, how does the growth read?
The growth was 63.4%.

`COc1ccc(/C=C2\CCCC3=C2N=C2SC(C)=CN2C3c2ccc(OC)cc2)cc1` (stereo not given) was tested. Which growth did it give?
The growth was 102%.

Which growth does the source give for `Nc1nccc(OCCO)n1` here?
The growth was 105%.

For `Cc1cc(C)nc(NS(=O)(=O)c2ccc(Nc3nc4nc(NCc5ccccc5)nc(-c5ccc(O)cc5)c4c(=O)[nH]3)cc2)n1`, which growth is on record?
Its growth is 34.2%.
